Assay [1] in a line: NCI Yeast Anticancer Drug Screen. Data for the rad50 strain (AID 155).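 Note: 0% = growth of vehicle-only cultures of the same strain.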 Conditions: S. cerevisiae rad50 strain growth inhibition, hits give high values; at 50.0 µM unless noted. In outline:
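Yeast carrying a defined DNA repair defect were exposed to test compounds, and growth was compared with vehicle-treated controls to give percent inhibition.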

The nature of assay [2]: NCI Yeast Anticancer Drug Screen. Data for the mec2-1 strain (AID 157). Conditions: S. cerevisiae mec2-1 strain, hits give high values; at 50.0 µM unless noted. In outline:
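mec2-1 yeast strain, carrying an alteration in DNA damage repair or cell cycle control, was exposed to compounds; growth inhibition was measured relative to vehicle-treated controls.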

A short description of assay [3]: NCI Yeast Anticancer Drug Screen. Data for the sgs1 mgt1 strain (AID 161).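 Note: 0% = growth of cultures given vehicle only.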 The conditions noted are these: S. cerevisiae sgs1 mgt1 strain, hits give high values; at 50.0 µM unless noted. In outline:
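Growth of a repair-deficient yeast mutant was monitored after compound treatment and expressed as inhibition relative to vehicle-treated cultures.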

Assay [4] in a line: NCI Yeast Anticancer Drug Screen. Data for the cln2 rad14 strain (AID 165).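 Note: 0% = growth equal to vehicle treated cultures.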 Conditions: S. cerevisiae cln2 rad14 strain, hits give high values; at 50.0 µM unless noted. Summed up: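 Yeast carrying cln2 and rad14 alterations (cell cycle control and DNA damage repair) were exposed to compounds. Growth inhibition was measured against vehicle-treated controls.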
Assay [5] is described as follows: NCI Yeast Anticancer Drug Screen. Data for the bub3 strain (AID 167). Conditions: S. cerevisiae bub3 mutant strain, hits give high values; at 50.0 µM unless noted. Summed up: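 Compounds were applied to a genetically altered yeast strain carrying a cell-cycle control defect. Growth inhibition was scored against vehicle-treated controls.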
Assay [6] in a line: NCI Yeast Anticancer Drug Screen. Data for the mlh1 rad18 strain (AID 175). The conditions noted are these: S. cerevisiae mlh1 rad18 strain growth inhibition, hits give high values; at 50.0 µM unless noted. In outline:
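Growth inhibition of the yeast strain was measured after compound exposure and expressed relative to vehicle-treated controls. The strain carries defined defects in DNA damage repair.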

This is part of a sample that, as a whole, favours compounds with a hit. Of some 79,000 tested, about 15% had one in any assay. A number with no mark means an inactive call. Activity calls are given as the source filed them. Cut-off read from the data, not from the text of the source: active = growth inhibition above about 70%; inactive = the rest.

Turning to `O=C(CC(=O)N1N=C(n2ccc3ccccc32)CC1c1ccccc1)Nc1ccc(Cl)cc1` (stereo not given), the growth inhibition is -25.3% in assay [1]; -7.7% in assay [2]; -16.8% in assay [3]; 7.1% in assay [4]; -4.35% in assay [5]; -5% in assay [6].

As to `O=C1CCCCC(=O)NCCCCCCN1`, the growth inhibition in assay [1] is -7.95%; in assay [2] it was -2.65%; in assay [3], -18.4%; in assay [4], -21.4%; in assay [5], -12.4%; in assay [6], 1.85%.

For `CCC(=O)OC(C)COc1ccccc1` (stereo not given), the growth inhibition was -6.2% in assay [1]; 3.25% in assay [2]; -3.9% in assay [3]; -43.5% in assay [4]; -5.8% in assay [5]; -10.4% in assay [6].

Consider `CCCCCCCCN(CCCCCCCC)CC(O)c1cc(Cl)c(Cl)c(Cl)c1` (stereo not given), for which the growth inhibition is 24.1% in assay [1]; 12.3% in assay [2]; 47.4% in assay [3]; 53.9% in assay [4]; 18.6% in assay [5]; 33% in assay [6].

For the compound `COc1cccc(-c2cc(=O)c3cc(N4CCOCC4)ccc3[nH]2)c1`, the growth inhibition in assay [1] was -35.9%; in assay [2] it was -27.9%; in assay [3], -22.9%; in assay [4], -2%; in assay [5], -40.9%; in assay [6] it was -58.2%.

Turning to `CCOC(=O)/C(SC#N)=C(/N)N1CCCC1`, the growth inhibition in assay [1] is -12.2%; in assay [2], -43.8%; in assay [3] it was -4%; in assay [4] it was 9.95%; in assay [5], 0.75%; in assay [6] it was -14.2%.

For the compound `Cc1nccn1C(/C(=N/O)c1ccccc1)c1ccccc1` (stereo not given), the growth inhibition in assay [1] was -0.55%; in assay [2] it was 10.4%; in assay [3], -0.5%; in assay [4], 13.7%; in assay [5] it was 10.8%; in assay [6] it was 3.2%.

Turning to `O=C(O)CSc1nc2ccccc2[nH]1`, the growth inhibition is 3.5% in assay [1]; 1.55% in assay [2]; -36% in assay [3]; -13.9% in assay [4]; -35.4% in assay [5]; 10% in assay [6].

For the compound `Nc1ccc2c(C(F)(F)F)cc(=O)oc2c1`, the growth inhibition in assay [1] was 14.2%; in assay [2] it was -2.2%; in assay [3], 8.2%; in assay [4], -29.6%; in assay [5] it was 8.55%; in assay [6], 8.8%.

Consider `Cc1cc2cccc(Cl)c2nc1C(=O)c1ccccc1`, for which the growth inhibition in assay [1] is -9.3%; in assay [2], -12.3%; in assay [3], -9.3%; in assay [4], 22.4%; in assay [5] it was -7.4%; in assay [6], -12.6%.

Take `CC(C)CCN`: the growth inhibition in assay [1] was 2.75%; in assay [2], 8.9%; in assay [3], -3.35%; in assay [4], 19.1%; in assay [5], 3.3%; in assay [6], 30.2%.

For `COC(=O)C1CCCCCCCCCCC12SCCCS2` (stereo not given), the growth inhibition in assay [1] was -32.5%; in assay [2], -11.4%; in assay [3], -17.5%; in assay [4], 16.2%; in assay [5], -5.7%; in assay [6], -30%.

For the compound `N#CC(c1ccccc1)c1ccc2ccccc2n1` (stereo not given), the growth inhibition in assay [1] was 23.6%; in assay [2], 7.4%; in assay [3], 10.8%; in assay [4], 2.6%; in assay [5], 33.5%; in assay [6], -0.9%.

Turning to `CC1(C)C2(Cl)C(Cl)=C(Cl)C13C(Cl)(c1ccc([N+](=O)[O-])cc1C1(Cl)C(Cl)(Cl)C4(Cl)C(Cl)=C(Cl)C13C4(C)C)C2(Cl)Cl` (stereo not given), the growth inhibition in assay [1] is 0.55%; in assay [2], -10.1%; in assay [3], -27.9%; in assay [4] it was -7.6%; in assay [5], -2.5%; in assay [6], 13%.

As to `O=c1ccc2ccccc2cc1`, the growth inhibition in assay [1] is 14.3%; in assay [2], -18.6%; in assay [3], 20.8%; in assay [4], -39.9%; in assay [5], 8.15%; in assay [6], 8.4%.

Take `CC(=O)OCC1C2C=CC(C2)C1COC(C)=O` (stereo not given): the growth inhibition in assay [1] was 2.2%; in assay [2], -4.8%; in assay [3], -5.1%; in assay [4], -47.1%; in assay [5], -2.9%; in assay [6], 2.1%.

As for `CC1=CC(=O)[C@@H](O)[C@@]2(C)C1C[C@H]1OC(=O)[C@H](C/C=C(/C)C(C)C)[C@H]3C(C)C(O)C4(O)OC[C@@]31C42` (stereo not given in full), the growth inhibition in assay [1] was 76.8% (active); in assay [2], 77.9% (active); in assay [3], 72% (active); in assay [4], 81.7% (active); in assay [5] it was 80% (active); in assay [6], 76.5% (active).

Take `CC1(C)CC(=O)C=C(NCc2ccccc2)C1`: the growth inhibition in assay [1] was -0.95%; in assay [2], -2.6%; in assay [3], -8.35%; in assay [4] it was -24.9%; in assay [5], -19.1%; in assay [6] it was 11.2%.

Take `O=C(O)/C(=C/c1cccs1)c1ccc(F)cc1`: the growth inhibition was 19.1% in assay [1]; 12.2% in assay [2]; 15% in assay [3]; 28.9% in assay [4]; -3.2% in assay [5]; 3.75% in assay [6].

`CCCNCCCCCCNc1cc(OC)cc2cccnc12`: the growth inhibition in assay [1] is 54.9%; in assay [2], 6.05%; in assay [3], 39.7%; in assay [4], 63.4%; in assay [5], 31.9%; in assay [6], 54.3%.
